Screening results from PubChem.
In the library only some 2.9% were active in any assay of this set; here they are far more common.
Nrf2 ARE act: qHTS of Nrf2 Activators. actives 0.31% (n = 410,000). Potency, µM (series often up to 46.1 µM), actives largely listed as activators. AREc32 ARE-luciferase reporter (MCF7-derived line), luminescence, 24 h; also: nearly all actives have a fitted effect of over 65% in size
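Nrf2 activation is followed as ARE-luciferase induction in the AREc32 line after one day of compound treatment; luminescence is read with Steady-Glo.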
ATXN2 expr inh: Primary qHTS for Inhibitors of ATXN expression; actives 0.72% (n = 360,000); AID 1745845, 2022; HEK-293 ATXN2-luciferase reporter, luminescence, 24 h; Potency, µM (highest dose often 57 µM), most hits filed as inhibitors; also: nearly all actives have a fitted effect of over 55% in size
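qHTS (up to 57 uM final) was run with 24 h compound exposure of reporter cells at 37 °C. Each well was multiplexed: SteadyGlo luminescence measured ATXN2-luciferase expression after a fluorogenic Gly-Phe-AFC viability readout (25 uM final).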
S2 tox: Viability Counterscreen for Primary qHTS for Inhibitors of ATXN expression; S2 cells (HEK-293 line with an ATXN2-luciferase reporter) viability, CellTiter-Fluor protease fluorescence, 24 h; Potency, µM (doses to about 56.7 µM), hits mostly cytotoxic; AID 651635, 2014; actives 0.49% (n = 400,000); also: nearly all actives have a fitted effect of over 40% in size
Nrf2 inh: Nrf2 qHTS screen for inhibitors; AID 504444, 2011; A549 ARE-Fluc reporter, luciferase luminescence, 18-24 h; actives 2.1% (n = 360,000); Potency, µM (series often up to 46 µM), usual class: inhibitors; also: nearly all actives have a fitted effect of over 60% in size
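Concentration-response testing used A549 ARE_Fluc cells at 5000 cells/well. Following an 18-24 h compound incubation, viability was read by fluorescence (Ex 405/Em 525) and luciferase output by luminescence.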
A549 viability: Nrf2 qHTS screen for inhibitors: counterscreen for cytotoxicity. actives 0.16% (n = 390,000). A549 ARE-Fluc cells, CellTiter-Fluor viability, 18-24 h. Potency, µM (doses to about 46 µM), most hits filed as inhibitors. AID 504648, 2011
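A549 ARE_Fluc cells in 5% FBS OPTI-MEM were exposed to compounds in concentration-response for 18-24 h at 37 deg C. Viability was read by CellTiter-Fluor fluorescence (Ex 405/Em 525) after 30 min, before the luciferase read.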
Of the large screens only hits and unclear results are named; the others gave an inactive call. Calls follow the shape of the dose curve; as a rule, active = well fitted curve in the direction sought with a large enough effect; inconclusive = small, poorly fitted or top-dose-only effect, or another doubt; inactive = no such curve, though single readings can be large; an effect the other way counts as inactive or inconclusive.

COc1ccc(/C=N/NC(=O)c2ccoc2C)cc1COc1ccc(Cl)cc1	Nrf2 inh 13µM
COCc1cc(=O)[nH]c(SCCS(=O)(=O)c2ccc(Cl)cc2Cl)n1	ATXN2 expr inh 20µM (no result: S2 tox)
Cc1ccc(C(=O)COC(=O)C(Cc2c[nH]c3ccccc23)NC(=O)c2ccc(C(C)(C)C)cc2)cc1 (stereo unspecified)	none (no result: ATXN2 expr inh, S2 tox, Nrf2 inh)
COc1ccc2cc(S(=O)(=O)N3CCCCC3)ccc2c1S(=O)(=O)N1CCCCC1	Nrf2 inh 16µM
O=C(Nc1c(C(=O)N2CCN(c3ccccc3)CC2)oc2ccccc12)c1ccco1	Nrf2 inh inconclusive
CCOc1ccc(N=C(C)Nc2ccc(OCC)cc2)cc1	none (no result: Nrf2 ARE act, ATXN2 expr inh, Nrf2 inh, A549 viability)
COc1ccccc1OCC(=O)Nc1ccccc1C(=O)NCc1ccco1	none
CCN(CC)c1cc(C)c2cc(NC(=O)c3ccc(F)cc3Cl)ccc2n1	ATXN2 expr inh inconclusive, S2 tox inconclusive
NNC(=O)c1oc2nc(-c3ccccc3)cc(-c3ccccc3)c2c1N	Nrf2 inh inconclusive (no result: S2 tox)
Cc1ccc2[nH]c(=O)c(CN(CCO)Cc3nnnn3Cc3ccccc3)cc2c1	none (no result: Nrf2 ARE act, ATXN2 expr inh, S2 tox)
CCOc1ccc(NC(=O)c2c(NC(=O)c3cccs3)sc3c2CCC(C(C)(C)C)C3)cc1 (stereo unspecified)	none
CC(C)CCN(C(=O)Nc1ccc(Cl)c(Cl)c1)C1CCN(C(C)C)CC1	none (no result: ATXN2 expr inh, S2 tox, Nrf2 inh)
O=C(Cn1cc(CNC(=O)c2ccccc2)nn1)Nc1cc(C(F)(F)F)ccc1Cl	none (no result: Nrf2 ARE act, ATXN2 expr inh, S2 tox)
C[C@@H](NC(=O)c1nc[nH]c1C(=O)N[C@@H](CCCCNC(=O)OC(C)(C)C)C(=O)OC(C)(C)C)c1ccccc1	ATXN2 expr inh inconclusive, S2 tox inconclusive, Nrf2 inh 16µM, A549 viability inconclusive
O=c1c(Sc2ccccc2)c(C(F)(F)F)[nH]n1-c1ccccc1	Nrf2 inh 21µM, A549 viability inconclusive (no result: ATXN2 expr inh, S2 tox)
Cc1cccc2cc3c(N)c(C(=O)Nc4ccc(N5CCOCC5)cc4)sc3nc12	ATXN2 expr inh inconclusive, S2 tox inconclusive, Nrf2 inh 23.1µM
Nc1nc(N)c2nc(-c3cccc(O)c3)c(-c3cccc(O)c3)nc2n1	ATXN2 expr inh 24.3µM (no result: Nrf2 ARE act, S2 tox, Nrf2 inh, A549 viability)
CCc1ccc(NC(=O)COc2ccc(/C=C(/C#N)c3nc4ccccc4[nH]3)cc2OC)cc1	ATXN2 expr inh 4.47µM, Nrf2 inh inconclusive, A549 viability inconclusive (no result: S2 tox)
COc1cc(=O)n2c(c1C(=O)N(C)Cc1cscn1)CCN(C(=O)c1ccc(C)c(C)c1)CC2	none (no result: Nrf2 ARE act, ATXN2 expr inh, Nrf2 inh, A549 viability)
Cc1cccc(/C=C/c2onc(C)c2[N+](=O)[O-])n1	ATXN2 expr inh inconclusive, S2 tox 18µM, Nrf2 inh 15µM, A549 viability 18µM
O=C(c1cnn(-c2cccc(F)c2)c1-n1cccc1)N1CCN(c2ccccc2F)CC1	none (no result: ATXN2 expr inh, S2 tox)
COc1ccc(N2CC(NC(=O)c3ccc(OC(C)C)cc3)CC2=O)cc1 (stereo unspecified)	none (no result: ATXN2 expr inh, S2 tox, Nrf2 inh)
N#C/C(=C/c1ccc(N2CCCCC2)o1)c1cccc(F)c1	Nrf2 ARE act 14µM, Nrf2 inh inconclusive
CC1(C)CC(=O)c2sc(NC(=O)c3cccs3)nc2C1	ATXN2 expr inh inconclusive, Nrf2 inh 14.6µM
C#CCOCCOCCOCCNc1nc(N2CCN(C(=O)CCCCCCCCCCNC(=O)[C@H]([C@@H](C)CC)n3cc(CCCCN=C(N)N)nn3)CC2)nc(N2CCN(C(=O)CCCCCCCCCCNC(=O)[C@H](CCCCN)n3cc(C)nn3)CC2)n1	ATXN2 expr inh 25.1µM, S2 tox 20µM, Nrf2 inh inconclusive, A549 viability inconclusive
O=C1Cc2cc(CCN3CCN(c4nsc5ccccc45)CC3)c(Cl)cc2N1	ATXN2 expr inh inconclusive, S2 tox 35µM (no result: Nrf2 ARE act, Nrf2 inh, A549 viability)
COc1cc(C(=O)Nc2scc(-c3ccc(Br)cc3)c2C(=O)O)cc(OC)c1OC	Nrf2 inh 16.4µM
Nc1ccc([N+](=O)[O-])c(C(F)(F)F)c1	none (no result: Nrf2 ARE act, Nrf2 inh, A549 viability)
CCc1nc2cc(C(=O)N3CCCN(C=O)CC3)cc(NC(=O)c3ccccc3OC)c2n1C	none (no result: Nrf2 ARE act, ATXN2 expr inh, Nrf2 inh, A549 viability)
COc1cc(C(=O)Nc2sc(C)c(C)c2C(=O)O)cc(OC)c1OC	none
COc1cc(CN2CCOc3ccc(CN4CCC(O)(c5cccnc5)CC4)cc3C2)cc(OC)c1	none (no result: Nrf2 ARE act, ATXN2 expr inh, Nrf2 inh, A549 viability)
